Measurements: PubChem BioAssay AID1159580 (chemical genetic matrix, 2015)
“And” between values parts separate entries of the source, which are not always exact repeats. Identical values can stand only once. In all, about 5,500 compounds went through this assay and about 2,000 (36%) were called active. Roughly 18% stayed inconclusive and do not appear here. Cut-off read from the data, not from the text of the source: active = normalized growth mostly below about 0.91 (no sharp cut-off); inconclusive = no clear call, values can overlap the other calls; inactive = mostly above about 0.92. The list shows a part of the results.

Test: chemical genetic growth profiling, strain panel (AID 1159580);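 note: tested at 20 µM; growth read once vehicle control cultures reached saturation at 30 °C; 1 = growth at the plate median or of vehicle wells; lower values mean less growth of the strain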
Details: growth OD

Measured: normalized growth

NCCCNCCSP(=O)(O)O
inactive: S. cerevisiae deletion strains, locus YJR075W, strain HOC1, stronger effect = lower value 1.01 | S. cerevisiae deletion strains, locus YKL009W, strain mrt4, stronger effect = lower value 0.969 | S. cerevisiae deletion strains, locus YKL068W, stronger effect = lower value 0.982 | S. cerevisiae deletion strains, locus YKL085W, strain MDH1 (second series), stronger effect = lower value 0.985 | S. cerevisiae deletion strains, locus YKL085W, strain MDH1, stronger effect = lower value 0.985 | S. cerevisiae deletion strains, locus YKL160W, strain elf1, stronger effect = lower value 0.963 | S. cerevisiae deletion strains, locus YKL190W, strain CNB1, stronger effect = lower value 0.988 | S. cerevisiae deletion strains, locus YKR001C, strain vps1, stronger effect = lower value 0.986 | S. cerevisiae deletion strains, locus YKR026C, strain gcn3, stronger effect = lower value 0.984 | S. cerevisiae deletion strains, locus YKR091W, strain srl3, stronger effect = lower value 0.969 | S. cerevisiae deletion strains, locus YLL001W, strain dnm1, stronger effect = lower value 0.954 | S. cerevisiae deletion strains, locus YLL026W, stronger effect = lower value 0.972 | S. cerevisiae deletion strains, locus YLL041C, strain sdh2, stronger effect = lower value 0.983 | S. cerevisiae deletion strains, locus YLR027C, strain aat2, stronger effect = lower value 0.964 | S. cerevisiae deletion strains, locus YLR039C, strain RIC1, stronger effect = lower value 0.974 | S. cerevisiae deletion strains, locus YLR058C, strain SHM2, stronger effect = lower value 0.989 | S. cerevisiae deletion strains, locus YLR102C, strain apc9, stronger effect = lower value 0.992 | S. cerevisiae deletion strains, locus YLR221C, strain rsa3, stronger effect = lower value 0.952 | S. cerevisiae deletion strains, locus YLR258W, strain gsy2, stronger effect = lower value 0.994 | S. cerevisiae deletion strains, locus YLR262C, strain YPT6 (second series), stronger effect = lower value 0.96 | S. cerevisiae deletion strains, locus YLR262C, strain YPT6, stronger effect = lower value 0.973 | S. cerevisiae deletion strains, locus YLR268W, strain sec22, stronger effect = lower value 0.995 | S. cerevisiae deletion strains, locus YLR320W, strain mms22, stronger effect = lower value 0.961 | S. cerevisiae deletion strains, locus YLR330W, strain CHS5, stronger effect = lower value 0.989 | S. cerevisiae deletion strains, locus YLR342W, strain FKS1 (second series), stronger effect = lower value 0.975 | S. cerevisiae deletion strains, locus YLR342W, strain FKS1, stronger effect = lower value 0.979 | S. cerevisiae deletion strains, locus YLR357W, strain rsc2, stronger effect = lower value 0.957 | S. cerevisiae deletion strains, locus YLR370C, strain arc18, stronger effect = lower value 0.969 | S. cerevisiae deletion strains, locus YLR371W, strain rom2, stronger effect = lower value 0.974 | S. cerevisiae deletion strains, locus YLR384C, strain iki3, stronger effect = lower value 0.96 | S. cerevisiae deletion strains, locus YLR418C, strain cdc73, stronger effect = lower value 1.01 | S. cerevisiae deletion strains, locus YML016C, strain PPZ1, stronger effect = lower value 0.99 | S. cerevisiae deletion strains, locus YML032C, strain rad52, stronger effect = lower value 0.978 | S. cerevisiae deletion strains, locus YML120C, strain ndi1, stronger effect = lower value 0.964 | S. cerevisiae deletion strains, locus YML124C, strain tub3, stronger effect = lower value 0.991 | S. cerevisiae deletion strains, locus YMR058W, strain fet3, stronger effect = lower value 0.976 | S. cerevisiae deletion strains, locus YMR078C, strain ctf18, stronger effect = lower value 0.981 | S. cerevisiae deletion strains, locus YMR125W, strain sto1, stronger effect = lower value 0.975 | S. cerevisiae deletion strains, locus YMR129W, stronger effect = lower value 0.99 | S. cerevisiae deletion strains, locus YMR205C, strain PFK2, stronger effect = lower value 0.937 | S. cerevisiae deletion strains, locus YMR223W, strain ubp8, stronger effect = lower value 0.973 | S. cerevisiae deletion strains, locus YMR231W, strain pep5, stronger effect = lower value 0.978 | S. cerevisiae deletion strains, locus YMR263W, strain SAP30, stronger effect = lower value 0.997 and 0.98 | S. cerevisiae deletion strains, locus YMR307W, strain GAS1, stronger effect = lower value 0.974 | S. cerevisiae deletion strains, locus YNL067W, strain RPL9B, stronger effect = lower value 0.984 | S. cerevisiae deletion strains, locus YNL071W, strain lat1, stronger effect = lower value 0.983 | S. cerevisiae deletion strains, locus YNL128W, strain TEP1, stronger effect = lower value 1.01 and 1 | S. cerevisiae deletion strains, locus YNL153C, strain GIM3, stronger effect = lower value 1.01 and 0.993 | S. cerevisiae deletion strains, locus YNL175C, strain NOP13, stronger effect = lower value 1.01 | S. cerevisiae deletion strains, locus YNL197C, strain WHI3, stronger effect = lower value 1 | S. cerevisiae deletion strains, locus YNL209W, strain ssb2, stronger effect = lower value 0.981 | S. cerevisiae deletion strains, locus YNL224C, strain SQS1, stronger effect = lower value 0.988 | S. cerevisiae deletion strains, locus YNL233W, strain BNI4, stronger effect = lower value 0.997 | S. cerevisiae deletion strains, locus YNL248C, strain rpa49, stronger effect = lower value 0.977 | S. cerevisiae deletion strains, locus YNL250W, strain rad50, stronger effect = lower value 0.981 | S. cerevisiae deletion strains, locus YNL271C, strain bni1, stronger effect = lower value 0.994 | S. cerevisiae deletion strains, locus YNL298W, strain CLA4, stronger effect = lower value 0.988 | S. cerevisiae deletion strains, locus YNL307C, strain MCK1, stronger effect = lower value 0.989 | S. cerevisiae deletion strains, locus YNL322C, strain KRE1 (second series), stronger effect = lower value 0.956 | S. cerevisiae deletion strains, locus YNL322C, strain KRE1, stronger effect = lower value 1 | S. cerevisiae deletion strains, locus YNR049C, strain mso1, stronger effect = lower value 0.963 | S. cerevisiae deletion strains, locus YNR052C, strain pop2, stronger effect = lower value 0.986 | S. cerevisiae deletion strains, locus YOL006C, strain TOP1, stronger effect = lower value 1.02 | S. cerevisiae deletion strains, locus YOL012C, strain htz1 0.741 | S. cerevisiae deletion strains, locus YOL147C, strain pex11, stronger effect = lower value 0.988 | S. cerevisiae deletion strains, locus YOR001W, strain rrp6, stronger effect = lower value 1.02 | S. cerevisiae deletion strains, locus YOR061W, strain CKA2, stronger effect = lower value 1 | S. cerevisiae deletion strains, locus YOR069W, strain VPS5, stronger effect = lower value 0.995 | S. cerevisiae deletion strains, locus YOR070C, strain gyp1, stronger effect = lower value 0.982 | S. cerevisiae deletion strains, locus YOR080W, strain dia2, stronger effect = lower value 0.968 | S. cerevisiae deletion strains, locus YOR083W, strain WHI5 (second series), stronger effect = lower value 1.01 | S. cerevisiae deletion strains, locus YOR083W, strain WHI5, stronger effect = lower value 0.96 | S. cerevisiae deletion strains, locus YOR106W, strain vam3, stronger effect = lower value 0.931 | S. cerevisiae deletion strains, locus YOR136W, strain idh2, stronger effect = lower value 0.992 | S. cerevisiae deletion strains, locus YOR144C, strain elg1, stronger effect = lower value 0.982 | S. cerevisiae deletion strains, locus YOR184W, strain ser1, stronger effect = lower value 0.962 | S. cerevisiae deletion strains, locus YOR265W, strain rbl2, stronger effect = lower value 0.984 | S. cerevisiae deletion strains, locus YOR270C, strain vph1, stronger effect = lower value 0.924 | S. cerevisiae deletion strains, locus YOR290C, strain snf2, stronger effect = lower value 0.965 | S. cerevisiae deletion strains, locus YOR316C, strain cot1, stronger effect = lower value 0.977 | S. cerevisiae deletion strains, locus YPL051W, strain arl3, stronger effect = lower value 0.987 | S. cerevisiae deletion strains, locus YPL055C, strain LGE1, stronger effect = lower value 1.02 and 0.958 | S. cerevisiae deletion strains, locus YPL078C, strain atp4, stronger effect = lower value 0.971 | S. cerevisiae deletion strains, locus YPL106C, strain sse1, stronger effect = lower value 0.954 | S. cerevisiae deletion strains, locus YPL240C, strain hsp82, stronger effect = lower value 0.993 | S. cerevisiae deletion strains, locus YPL241C, strain CIN2, stronger effect = lower value 0.998 and 0.991 | S. cerevisiae deletion strains, locus YPR119W, strain clb2, stronger effect = lower value 0.995 | S. cerevisiae deletion strains, locus YPR141C, strain kar3, stronger effect = lower value 0.976 | S. cerevisiae deletion strains, locus YPR163C, strain tif3, stronger effect = lower value 0.986 | S. cerevisiae deletion strains, locus YPR167C, strain met16, stronger effect = lower value 0.995 | S. cerevisiae deletion strains, strain wtn01, stronger effect = lower value 0.99 | S. cerevisiae strains, strain wild type, stronger effect = lower value 0.977
